From the supplement of paper PMC13094657
± gives the standard deviation of the averaged measurements.

These molecules were tested on MDA-MB-231 (assay: cell viability relative to vehicle unstimulated control (fraction); higher = more viable cells). Settings: pre-treatment time: 18 h then 24 h IFNg/TNF.
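Note: viability of the cells left after supernatant collection, read with Deep Blue dye added for 4 h, as absorbance at 570 nm minus 600 nm.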

Row | Structure (SMILES) | cell viability
1 | CC12CCC(CC1)C(C)(C)O2 [1,8-cineole] (compound dose: 10 uM) | 0.978 ± 0.067
2 | C[C@@H]1CC[C@@]2(OC1)O[C@H]1C[C@H]3[C@@H]4CC=C5C[C@@H](O)C[C@@H](O)[C@]5(C)[C@H]4CC[C@]3(C)[C@H]1[C@@H]2C [Ruscogenin] (compound dose: 10 uM) | 1.01 ± 0.037
3 | C/C=C1/[C@H](O[C@@H]2O[C@H](CO)[C@@H](O)[C@H](O)[C@H]2O)OC=C(C(=O)OC)[C@H]1CC(=O)OCCc1ccc(O)c(O)c1 [Oleuropein] (compound dose: 10 uM) | 0.978 ± 0.075
4 | C=C(C)[C@@H]1CCC2=CC(=O)C[C@@H](C)[C@]2(C)C1 [Nootkatone] (compound dose: 10 uM) | 0.9333 ± 0.0022
5 | C[C@H](CC[C@@H](O[C@@H]1O[C@H](CO[C@@H]2O[C@H](CO)[C@@H](O)[C@H](O)[C@H]2O)[C@@H](O)[C@H](O)[C@H]1O[C@@H]1O[C@H](CO)[C@@H](O)[C@H](O)[C@H]1O)C(C)(C)O)[C@H]1CC[C@@]2(C)[C@@H]3CC=C4[C@@H](CC[C@H](O[C@@H]5O[C@H](CO[C@@H]6O[C@H](CO)[C@@H](O)[C@H](O)[C@H]6O)[C@@H](O)[C@H](O)[C@H]5O)C4(C)C)[C@]3(C)[C@H](O)C[C@]12C [Mogroside V] (compound dose: 10 uM) | 0.989 ± 0.021
6 | C[C@H]1O[C@@H](O[C@H]2CC[C@@]3(C)[C@@H](CC[C@]4(C)[C@@H]3C=C[C@]35OC[C@@]6(CCC(C)(C)C[C@H]63)[C@H](O)C[C@]54C)[C@]2(C)CO)[C@H](O)[C@@H](O[C@@H]2O[C@H](CO)[C@@H](O)[C@H](O)[C@H]2O)[C@H]1O [Saikosaponin D] (compound dose: 10 uM) | 0.922 ± 0.044
7 | CC1C(=O)OC2C(O)C34C5CC(C(C)(C)C)C36C(OC(=O)C6O)OC4(C(=O)O5)C12O (configuration not stated) [Ginkgolide B] (compound dose: 10 uM) | 0.9 ± 0.12
8 | C[C@H]1[C@H](C)CC[C@]2(C(=O)O)CC[C@]3(C)C(=CC[C@@H]4[C@@]5(C)CCC(=O)C(C)(C)[C@@H]5CC[C@]43C)[C@H]12 [Ursonic acid] (compound dose: 10 uM) | 0.9233 ± 0.0046
9 | C[C@H]1[C@H](OC(=O)CCC(=O)O)O[C@@H]2O[C@@]3(C)CC[C@H]4[C@H](C)CC[C@@H]1[C@@]24OO3 [Artesunate] (compound dose: 10 uM) | 0.909 ± 0.13
10 | C/C=C(/C)C(=O)O[C@H]1C(C)=C[C@]23C(=O)[C@@H](C=C(COC(C)=O)[C@@H](O)[C@]12O)[C@H]1[C@@H](C[C@H]3C)C1(C)C [20-O-Acetylingenol-3-angelate] (compound dose: 10 uM) | 1.1 ± 0.091
11 | CC1=CCC(O)(C(C)C)CC1 (configuration not stated) [Terpineol] (compound dose: 10 uM) | 0.969 ± 0.087
12 | C=C(CC[C@@H](C(=O)O)[C@H]1[C@H](O)C[C@@]2(C)C3=C(CC[C@]12C)[C@@]1(C)CC[C@H](OC(C)=O)C(C)(C)[C@@H]1CC3)C(C)C [Pachymic acid] (compound dose: 10 uM) | 0.862 ± 0.1
13 | C[C@H](CC[C@@H](O[C@@H]1O[C@H](CO[C@@H]2O[C@H](CO)[C@@H](O)[C@H](O)[C@H]2O)[C@@H](O)[C@H](O)[C@H]1O[C@@H]1O[C@H](CO)[C@@H](O)[C@H](O)[C@H]1O)C(C)(C)O)[C@H]1CC[C@@]2(C)[C@@H]3CC=C4[C@@H](CC[C@H](O[C@@H]5O[C@H](CO)[C@@H](O)[C@H](O)[C@H]5O)C4(C)C)[C@]3(C)[C@H](O)C[C@]12C [Siamenoside I] (compound dose: 10 uM) | 1.14 ± 0.34
14 | COc1cc2ccc(=O)oc2cc1O[C@@H]1O[C@H](CO)[C@@H](O)[C@H](O)[C@H]1O [Scopolin] (compound dose: 10 uM) | 1.015 ± 0.0034
15 | COc1cc(C(C)=O)cc(OC)c1O [Acetosyringone] (compound dose: 10 uM) | 1.05 ± 0.032
16 | COC(=O)C1=CO[C@@H](O[C@@H]2O[C@H](CO)[C@@H](O)[C@H](O)[C@H]2O)[C@H]2[C@@H]1C(=O)C[C@@H]2C [Verbenalin] (compound dose: 10 uM) | 0.953 ± 0.052
17 | C=C(C)C1CC=C(C)[C@@H](O)C1 (single isomer, unassigned; (-)) [(-)-carveol (mixed)] (compound dose: 10 uM) | 0.985 ± 0.086
